Positions count from the first letter of the chain named. The full ranking holds about 16,000 sequences; the median of “ka relative to ugcaugu” is about 0.096, and the highest 2% start at about 0.35. Shown is part of a subset that was picked to be rich in the highest values.
T1: RBFOX1 RRM RbFoxmut (Fox-RRM*) (Homo sapiens, UniProt Q9NWB1 109-208, R118D;E147R;N151S;E152T)
T1 sequence: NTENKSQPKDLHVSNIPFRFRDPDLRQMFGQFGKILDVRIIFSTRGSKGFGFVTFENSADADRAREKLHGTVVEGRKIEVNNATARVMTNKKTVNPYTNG

B1: UUGGUUA (DNA:RNA)
RNA: GGGAGACCGGAAUUCAGAUUGUCCUUGGUUAUUAAAUCCCGUCGUAGCCACCA
DNA 1: CAATCTGAATTCCGGTCTCCC
DNA 2: TGGTGGCTACGACGGGATT
B2: AUGACAU (DNA:RNA)
RNA: B1 RNA with U25A, G28A, U29C, U30A, A31U
DNA 1: CAATCTGAATTCCGGTCTCCC
DNA 2: TGGTGGCTACGACGGGATT
B3: CAAGGUA (DNA:RNA)
RNA: B1 RNA with U25C, U26A, G27A, U29G
DNA 1: CAATCTGAATTCCGGTCTCCC
DNA 2: TGGTGGCTACGACGGGATT
B4: UCUUGCG (DNA:RNA)
RNA: B1 RNA with U26C, G27U, G28U, U29G, U30C, A31G
DNA 1: CAATCTGAATTCCGGTCTCCC
DNA 2: TGGTGGCTACGACGGGATT
B5: UCUAAUU (DNA:RNA)
RNA: B1 RNA with U26C, G27U, G28A, U29A, A31U
DNA 1: CAATCTGAATTCCGGTCTCCC
DNA 2: TGGTGGCTACGACGGGATT
B6: AUACAAA (DNA:RNA)
RNA: B1 RNA with U25A, G27A, G28C, U29A, U30A
DNA 1: CAATCTGAATTCCGGTCTCCC
DNA 2: TGGTGGCTACGACGGGATT
B7: GGAUCUA (DNA:RNA)
RNA: B1 RNA with U25G, U26G, G27A, G28U, U29C
DNA 1: CAATCTGAATTCCGGTCTCCC
DNA 2: TGGTGGCTACGACGGGATT
B8: GUCCCCG (DNA:RNA)
RNA: B1 RNA with U25G, G27C, G28C, U29C, U30C, A31G
DNA 1: CAATCTGAATTCCGGTCTCCC
DNA 2: TGGTGGCTACGACGGGATT
B9: GGUCAUC (DNA:RNA)
RNA: B1 RNA with U25G, U26G, G27U, G28C, U29A, A31C
DNA 1: CAATCTGAATTCCGGTCTCCC
DNA 2: TGGTGGCTACGACGGGATT
B10: GUCCUGU (DNA:RNA)
RNA: B1 RNA with U25G, G27C, G28C, U30G, A31U
DNA 1: CAATCTGAATTCCGGTCTCCC
DNA 2: TGGTGGCTACGACGGGATT
B11: UGUAGGU (DNA:RNA)
RNA: B1 RNA with U26G, G27U, G28A, U29G, U30G, A31U
DNA 1: CAATCTGAATTCCGGTCTCCC
DNA 2: TGGTGGCTACGACGGGATT
B12: CCCUGUA (DNA:RNA)
RNA: B1 RNA with U25C, U26C, G27C, G28U, U29G
DNA 1: CAATCTGAATTCCGGTCTCCC
DNA 2: TGGTGGCTACGACGGGATT
B13: UGUAUGU (DNA:RNA)
RNA: B1 RNA with U26G, G27U, G28A, U30G, A31U
DNA 1: CAATCTGAATTCCGGTCTCCC
DNA 2: TGGTGGCTACGACGGGATT
B14: UGCUAUC (DNA:RNA)
RNA: B1 RNA with U26G, G27C, G28U, U29A, A31C
DNA 1: CAATCTGAATTCCGGTCTCCC
DNA 2: TGGTGGCTACGACGGGATT
B15: GGUCAUG (DNA:RNA)
RNA: B1 RNA with U25G, U26G, G27U, G28C, U29A, A31G
DNA 1: CAATCTGAATTCCGGTCTCCC
DNA 2: TGGTGGCTACGACGGGATT
B16: CUGUGUA (DNA:RNA)
RNA: B1 RNA with U25C, G28U, U29G
DNA 1: CAATCTGAATTCCGGTCTCCC
DNA 2: TGGTGGCTACGACGGGATT
B17: GUCAUGU (DNA:RNA)
RNA: B1 RNA with U25G, G27C, G28A, U30G, A31U
DNA 1: CAATCTGAATTCCGGTCTCCC
DNA 2: TGGTGGCTACGACGGGATT
B18: CGCUAUG (DNA:RNA)
RNA: B1 RNA with U25C, U26G, G27C, G28U, U29A, A31G
DNA 1: CAATCTGAATTCCGGTCTCCC
DNA 2: TGGTGGCTACGACGGGATT
B19: CUGUAUG (DNA:RNA)
RNA: B1 RNA with U25C, G28U, U29A, A31G
DNA 1: CAATCTGAATTCCGGTCTCCC
DNA 2: TGGTGGCTACGACGGGATT
B20: UGCUAUG (DNA:RNA)
RNA: B1 RNA with U26G, G27C, G28U, U29A, A31G
DNA 1: CAATCTGAATTCCGGTCTCCC
DNA 2: TGGTGGCTACGACGGGATT
B21: CUGGUGC (DNA:RNA)
RNA: B1 RNA with U25C, U30G, A31C
DNA 1: CAATCTGAATTCCGGTCTCCC
DNA 2: TGGTGGCTACGACGGGATT
B22: CGGACCU (DNA:RNA)
RNA: B1 RNA with U25C, U26G, G28A, U29C, U30C, A31U
DNA 1: CAATCTGAATTCCGGTCTCCC
DNA 2: TGGTGGCTACGACGGGATT
B23: CGGAUAC (DNA:RNA)
RNA: B1 RNA with U25C, U26G, G28A, U30A, A31C
DNA 1: CAATCTGAATTCCGGTCTCCC
DNA 2: TGGTGGCTACGACGGGATT
B24: CUCGGCU (DNA:RNA)
RNA: B1 RNA with U25C, G27C, U29G, U30C, A31U
DNA 1: CAATCTGAATTCCGGTCTCCC
DNA 2: TGGTGGCTACGACGGGATT
B25: AGCGAAC (DNA:RNA)
RNA: B1 RNA with U25A, U26G, G27C, U29A, U30A, A31C
DNA 1: CAATCTGAATTCCGGTCTCCC
DNA 2: TGGTGGCTACGACGGGATT
B26: UCGAUAG (DNA:RNA)
RNA: B1 RNA with U26C, G28A, U30A, A31G
DNA 1: CAATCTGAATTCCGGTCTCCC
DNA 2: TGGTGGCTACGACGGGATT
B27: AGCAAGC (DNA:RNA)
RNA: GGGAGACCGGAAUUCAGAUUGUCCAGCAAGCUUAAAUCCCGUCGUAGCCACCA
DNA 1: CAATCTGAATTCCGGTCTCCC
DNA 2: TGGTGGCTACGACGGGATT
B28: GGGGAAC (DNA:RNA)
RNA: B27 RNA with A25G, C27G, A28G, G30A
DNA 1: CAATCTGAATTCCGGTCTCCC
DNA 2: TGGTGGCTACGACGGGATT
B29: GGGGGCA (DNA:RNA)
RNA: B1 RNA with U25G, U26G, U29G, U30C
DNA 1: CAATCTGAATTCCGGTCTCCC
DNA 2: TGGTGGCTACGACGGGATT
B30: GGCAUUU (DNA:RNA)
RNA: B27 RNA with A25G, A29U, G30U, C31U
DNA 1: CAATCTGAATTCCGGTCTCCC
DNA 2: TGGTGGCTACGACGGGATT
B31: GGCAUGU (DNA:RNA)
RNA: B27 RNA with A25G, A29U, C31U
DNA 1: CAATCTGAATTCCGGTCTCCC
DNA 2: TGGTGGCTACGACGGGATT
B32: AGGCAUC (DNA:RNA)
RNA: B27 RNA with C27G, A28C, G30U
DNA 1: CAATCTGAATTCCGGTCTCCC
DNA 2: TGGTGGCTACGACGGGATT
B33: GGGCAUG (DNA:RNA)
RNA: B27 RNA with A25G, C27G, A28C, G30U, C31G
DNA 1: CAATCTGAATTCCGGTCTCCC
DNA 2: TGGTGGCTACGACGGGATT
B34: ACCGGCA (DNA:RNA)
RNA: B27 RNA with G26C, A28G, A29G, G30C, C31A
DNA 1: CAATCTGAATTCCGGTCTCCC
DNA 2: TGGTGGCTACGACGGGATT
B35: GGGCAUA (DNA:RNA)
RNA: B1 RNA with U25G, U26G, G28C, U29A
DNA 1: CAATCTGAATTCCGGTCTCCC
DNA 2: TGGTGGCTACGACGGGATT
B36: CGGCAUA (DNA:RNA)
RNA: B1 RNA with U25C, U26G, G28C, U29A
DNA 1: CAATCTGAATTCCGGTCTCCC
DNA 2: TGGTGGCTACGACGGGATT
B37: AGGCAUA (DNA:RNA)
RNA: B27 RNA with C27G, A28C, G30U, C31A
DNA 1: CAATCTGAATTCCGGTCTCCC
DNA 2: TGGTGGCTACGACGGGATT
B38: CGGCAUG (DNA:RNA)
RNA: B27 RNA with A25C, C27G, A28C, G30U, C31G
DNA 1: CAATCTGAATTCCGGTCTCCC
DNA 2: TGGTGGCTACGACGGGATT
B39: AGGCAUG (DNA:RNA)
RNA: B27 RNA with C27G, A28C, G30U, C31G
DNA 1: CAATCTGAATTCCGGTCTCCC
DNA 2: TGGTGGCTACGACGGGATT
B40: AUGUCGU (DNA:RNA)
RNA: B27 RNA with G26U, C27G, A28U, A29C, C31U
DNA 1: CAATCTGAATTCCGGTCTCCC
DNA 2: TGGTGGCTACGACGGGATT

target: T1, RBFOX1 RRM RbFoxmut (Fox-RRM*); experiment: EMSA; HiTS-Eq, 1 nM pool, 10 min; buffer printed only for the single-RNA assays: 10 mM Tris pH 7.5, 150 mM NaCl, 3.4 mM EDTA, 0.001% NP-40, 30 C; details: tags: His6 N-terminal (pET28a); label: 5' 32P
Outline: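 Relative association constants, normalised to the cognate motif, were derived by comparing read counts of each RNA species with those of the control reaction. The RNA sequenced was the free fraction, separated by 8% native PAGE after a 10 min equilibration in 50 µL of 1 nM 5′-radiolabelled RNA (7 randomized nucleotides) with increasing concentrations of purified wild-type or mutant RbFox RRM.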

First: B1
Second: B2
The binding signal of the first is higher: 0.155 KA relative to UGCAUGU for the first, 0.0668 KA relative to UGCAUGU for the second.

First: B3
Second: B4
The binding signal of the first is lower: 0.124 KA relative to UGCAUGU for the first, 0.168 KA relative to UGCAUGU for the second.

First: B5
Second: B6
The binding signal of the first is lower: 0.0829 KA relative to UGCAUGU for the first, 0.0876 KA relative to UGCAUGU for the second.

First: B7
Second: B8
The binding signal of the first is higher: 0.154 KA relative to UGCAUGU for the first, 0.0635 KA relative to UGCAUGU for the second.

First: B9
Second: B10
The binding signal of the first is higher: 0.152 KA relative to UGCAUGU for the first, 0.135 KA relative to UGCAUGU for the second.

Compared with B11, B12 is higher in binding signal: 0.126 KA relative to UGCAUGU for the first, 0.201 KA relative to UGCAUGU for the second.

First: B13
Second: B14
The binding signal of the first is higher: 0.914 KA relative to UGCAUGU for the first, 0.255 KA relative to UGCAUGU for the second.

Compared with B15, B16 is lower in binding signal: 0.512 KA relative to UGCAUGU for the first, 0.281 KA relative to UGCAUGU for the second.

Compared with B17, B18 is lower in binding signal: 0.288 KA relative to UGCAUGU for the first, 0.184 KA relative to UGCAUGU for the second.

First: B19
Second: B20
The binding signal of the first is higher: 1.11 KA relative to UGCAUGU for the first, 0.863 KA relative to UGCAUGU for the second.

Compared with B21, B22 is lower in binding signal: 0.0874 KA relative to UGCAUGU for the first, 0.0739 KA relative to UGCAUGU for the second.

First: B23
Second: B24
The binding signal of the first is higher: 0.0884 KA relative to UGCAUGU for the first, 0.0859 KA relative to UGCAUGU for the second.

First: B25
Second: B26
The binding signal of the first is lower: 0.0784 KA relative to UGCAUGU for the first, 0.1 KA relative to UGCAUGU for the second.

First: B27
Second: B28
The binding signal of the first is lower: 0.0622 KA relative to UGCAUGU for the first, 0.0664 KA relative to UGCAUGU for the second.

First: B29
Second: B30
The binding signal of the first is higher: 0.128 KA relative to UGCAUGU for the first, 0.0782 KA relative to UGCAUGU for the second.

Compared with B31, B32 is lower in binding signal: 0.834 KA relative to UGCAUGU for the first, 0.222 KA relative to UGCAUGU for the second.

First: B33
Second: B34
The binding signal of the first is higher: 1.23 KA relative to UGCAUGU for the first, 0.1 KA relative to UGCAUGU for the second.

First: B35
Second: B36
The binding signal of the first is higher: 0.134 KA relative to UGCAUGU for the first, 0.108 KA relative to UGCAUGU for the second.

First: B37
Second: B38
The binding signal of the first is lower: 0.11 KA relative to UGCAUGU for the first, 0.998 KA relative to UGCAUGU for the second.

Compared with B39, B40 is lower in binding signal: 0.799 KA relative to UGCAUGU for the first, 0.137 KA relative to UGCAUGU for the second.

Source: publication PMC9911399, “Two distinct binding modes provide the RNA-binding protein RbFox with extraordinary sequence specificity”
